# Measured values reported in the supplement of paper PMC3414501.
# Counter-ions that a name gives are not always drawn.
# Tested on: S. cerevisiae AD1-9 (efflux-pump deficient), vegetative growth in YPD; in the data active = 2 or more and inactive = the rest
# Experiment: growth sensitivity score (doubling time z-score vs DMSO controls); higher = slower growth, strongly negative scores also mark growth inhibition (complete suppression), active = hit call of the paper
# In short: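 Rich medium in microtiter plates was seeded with Saccharomyces cerevisiae strains BY4741 and AD1-9 at an OD600 of 0.065, and compounds were added as a 1:100 dilution of DMSO stock. A Tecan GENios reader recorded optical density every 15 min for 24 hours, with eight solvent-only wells in each experiment. Average doubling time was the time to reach a set generation point divided by generation number. The growth sensitivity score was the compound mean minus the solvent-only mean, divided by the solvent-only standard deviation.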
row,SMILES,growth sensitivity score
1,"Cc1ncc([N+](=O)[O-])n1CCO [Metronidazole] (stock concentration (mM, diluted 1:100): 10)",-0.99 (inactive)
2,"C=CC[C@@H]1/C=C(\C)C[C@H](C)C[C@H](OC)[C@H]2O[C@@](O)(C(=O)C(=O)N3CCCC[C@H]3C(=O)O[C@H](/C(C)=C/[C@@H]3CC[C@@H](O)[C@H](OC)C3)[C@H](C)[C@@H](O)CC1=O)[C@H](C)C[C@@H]2OC [Tacrolimus] (stock concentration (mM, diluted 1:100): 10)",20.9 (active)
3,"CCC(=O)O[C@]1(C(=O)SCF)[C@H](C)C[C@H]2[C@@H]3C[C@H](F)C4=CC(=O)C=C[C@]4(C)[C@@]3(F)[C@@H](O)C[C@@]21C [Fluticasone propionate] (stock concentration (mM, diluted 1:100): 10)",-1.65 (inactive)
4,"C[C@]12CC[C@@H]3c4ccc(OS(=O)(=O)O)cc4CC[C@H]3[C@@H]1CCC2=O (stock concentration (mM, diluted 1:100): 10)",0.01 (inactive)
5,"O=C(c1ccccc1)c1ccc2n1CCC2C(=O)O (stereo not drawn) [Toradol] (stock concentration (mM, diluted 1:100): 6.8)",0.21 (inactive)
6,"NNCCc1ccccc1 [Phenelzine sulfate salt] (stock concentration (mM, diluted 1:100): 10)",-0.66 (inactive)
7,"CC(C)NCC(O)COc1ccc(CCOCC2CC2)cc1 (stereo not drawn) [Betaxolol hydrochloride] (stock concentration (mM, diluted 1:100): 10)",-0.35 (inactive)
8,"CC(C)C[C@H](NC(=O)[C@@H](COC(C)(C)C)NC(=O)[C@H](Cc1ccc(O)cc1)NC(=O)[C@H](CO)NC(=O)[C@H](Cc1c[nH]c2ccccc12)NC(=O)[C@H](Cc1cnc[nH]1)NC(=O)[C@@H]1CCC(=O)N1)C(=O)N[C@@H](CCCNC(=N)N)C(=O)N1CCC[C@H]1C(=O)NNC(N)=O [Goserelin acetate] (stock concentration (mM, diluted 1:100): 9.6)",0.11 (inactive)
9,"Clc1ccc2c(c1)CCc1cccnc1C2=C1CCNCC1 [Desloratadine] (stock concentration (mM, diluted 1:100): 10)",60.1 (active)
10,"COc1cccc2c1C(=O)c1c(O)c3c(c(O)c1C2=O)C[C@@](O)(C(=O)CO)C[C@@H]3O[C@H]1C[C@H](N)[C@H](O)[C@H](C)O1 [Doxorubicin hydrochloride] (stock concentration (mM, diluted 1:100): 9.4)",83.6 (active)
11,"CC[C@@H]1C(=O)OC[C@@H]1Cc1cncn1C [Pilocarpine hydrochloride] (stock concentration (mM, diluted 1:100): 10)",0.16 (inactive)
12,"CN(Cc1cnc2nc(N)nc(N)c2n1)c1ccc(C(=O)N[C@@H](CCC(=O)O)C(=O)O)cc1 [Methotrexate] (stock concentration (mM, diluted 1:100): 14.6)",-2.15
13,"CC(C(O)c1ccc(O)cc1)N1CCC(Cc2ccccc2)CC1 (stereo not drawn) [Ifenprodil] (stock concentration (mM, diluted 1:100): 9.2)",44.9 (active)
14,"CN(C)CCc1c[nH]c2ccc(Cn3cncn3)cc12 [Rizatriptan benzoate] (stock concentration (mM, diluted 1:100): 10)",-1.17 (inactive)
15,"O=C(O[C@@H]1Cc2c(O)cc(O)cc2O[C@@H]1c1cc(O)c(O)c(O)c1)c1cc(O)c(O)c(O)c1 [Epigallocatechin gallate] (stock concentration (mM, diluted 1:100): 10)",-3.35
16,"CN(C)CCC=C1c2ccccc2COc2ccccc21 [Doxepin] (stock concentration (mM, diluted 1:100): 10)",5.43 (active)
17,"CC#C[C@]1(O)CC[C@H]2[C@@H]3CCC4=CC(=O)CCC4=C3[C@@H](c3ccc(N(C)C)cc3)C[C@@]21C [Mifepristone] (stock concentration (mM, diluted 1:100): 10)",172 (active)
18,"CC(C(=O)O)c1ccc(-c2ccccc2)c(F)c1 (stereo not drawn) [Flurbiprofen] (stock concentration (mM, diluted 1:100): 11.4)",0.77 (inactive)
